The list is not random: actives were taken first. Their share in the collection is about 2.2%.
FBPA Giardia inh: blocks Giardia fructose-bisphosphate aldolase activity | A8B2U2 | purified Giardia FBPA | Potency, µM (highest dose often 59.6 µM), most hits filed as inhibitors | 290,000 tested, 0.71% active; active = well fitted inhibition curve with a large enough effect; inconclusive = small, poorly fitted or top-dose-only effect, or effect the other way; note: nearly all actives have a fitted effect of over 55% in size
Target sequence (A8B2U2 whole entry, looked up): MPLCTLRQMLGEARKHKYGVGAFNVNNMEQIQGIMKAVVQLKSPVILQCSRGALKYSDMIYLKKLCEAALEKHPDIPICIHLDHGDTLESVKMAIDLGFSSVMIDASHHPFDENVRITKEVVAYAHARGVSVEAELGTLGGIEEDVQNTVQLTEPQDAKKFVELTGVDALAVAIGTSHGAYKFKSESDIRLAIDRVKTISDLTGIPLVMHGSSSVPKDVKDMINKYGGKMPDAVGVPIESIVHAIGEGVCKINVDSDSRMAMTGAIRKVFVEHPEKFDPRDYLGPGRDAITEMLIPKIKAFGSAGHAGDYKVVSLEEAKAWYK
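40 nM FBPA preincubated 10 min at RT with compound (up to 57.5 uM final), then substrate plus GAPDH/TPI/NAD/arsenate coupling and diaphorase/resazurin added. Fluorescence read after 20 min at RT, 525/598 nm.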
Vaccinia Venus: inhibitors of vaccinia virus (Venus reporter) | AID 720580 | 330,000 tested, 0.46% active | Vaccinia virus Venus reporter expression, fluorescence | Potency, µM (titrated, usually from 36.5 µM), hits mostly inhibitors; calls by dose curve; tested in A549 cells; note: nearly all actives have a fitted effect of over 30% in size
Vaccinia mCherry: inhibitors of vaccinia virus infection (mCherry reporter signal); Vaccinia virus mCherry reporter infection, fluorescence; Potency, µM (highest dose often 36.5 µM), most hits filed as inhibitors; 310,000 tested, 0.63% active; AID 720579; calls by dose curve; tested in A549 cells; note: nearly all actives have a fitted effect of over 35% in size
FMDV inh: foot and mouth disease virus antiviral activity. FMDV antiviral cell-based qHTS. Potency, µM (titrated, usually from 57.9 µM), actives largely listed as inhibitors. 410,000 tested, 1.2% active; calls by dose curve; tested in HEK293T cells; note: read-out not given here; nearly all actives have a fitted effect of over 45% in size
Numbers stand for hits; [ ] = dose if it differs, or a comment.

C=CCNc1nc2c(c(=O)n(C)c(=O)n2C)n1CCCCCC was read as FBPA Giardia inh inactive and FMDV inh 14µM.
COC(=O)C(C)Sc1ncnc2c1nnn2-c1ccc(F)cc1 (stereo not drawn) was read as FBPA Giardia inh inactive, Vaccinia Venus inactive and FMDV inh inactive.
Screening Nc1nc(N)nc(-c2cc(F)ccc2O)n1 returned Vaccinia Venus 10µM, Vaccinia mCherry inconclusive and FMDV inh inactive.
For COc1ccc(NC(=O)COC(=O)c2c3c(nc4ccccc24)CCCC3)cc1 the results were FBPA Giardia inh inactive, Vaccinia Venus inactive, Vaccinia mCherry inconclusive and FMDV inh 22.4µM.
For O=[N+]([O-])c1ccc(/C=N/n2c(CO)nc3ccccc32)s1 the results were FBPA Giardia inh inactive, Vaccinia Venus 3.98µM, Vaccinia mCherry 5.01µM and FMDV inh inactive.
Screening CC1CCN(C(=O)c2ccc(S(=O)(=O)Cc3ccccc3F)c([N+](=O)[O-])c2)CC1 returned FBPA Giardia inh inactive, Vaccinia Venus inactive, Vaccinia mCherry inactive and FMDV inh 20µM.
C[C@@H](OC(=O)c1[nH]cnc1C(=O)NCc1ccc(CNC(=O)OC(C)(C)C)cc1)c1ccccc1 was read as Vaccinia Venus inconclusive, Vaccinia mCherry inconclusive and FMDV inh 31.6µM.
O=C(COC(=O)CC(c1ccccc1)c1ccccc1)NCc1ccc(Cl)cc1 was read as FBPA Giardia inh inactive, Vaccinia Venus inactive, Vaccinia mCherry inactive and FMDV inh 35µM.
Cc1sc2ncnc(N3CCC(C(=O)N(C)CC(=O)Nc4ccccc4Br)CC3)c2c1C was read as Vaccinia Venus inactive, Vaccinia mCherry inactive and FMDV inh inconclusive.
For COC(=O)C(C(=O)OC)[C@@H]1c2ccccc2[C@H]2C(=C[C@@H](C)[C@H]3C(=O)N(c4ccccc4)C(=O)[C@H]32)N1C(=O)OC the results were FBPA Giardia inh inactive[12.9 µM].
`CC(C)(C)n1cc(C(=O)c2ccc3ccccc3c2O)cn1` gave FBPA Giardia inh inactive, Vaccinia Venus inactive, Vaccinia mCherry inactive and FMDV inh 16µM.
CCC(=O)NC(c1ccccc1OC)c1ccc2cccnc2c1O (stereo not drawn) was read as FBPA Giardia inh inconclusive, Vaccinia Venus inconclusive, Vaccinia mCherry inconclusive and FMDV inh inactive.
Screening COC1=C(C)C(=O)c2c(c(COC(N)=O)c3n2C[C@@H]2[C@@H]3N2C)C1=O (stereo partly drawn) returned Vaccinia Venus 11.2µM and Vaccinia mCherry inactive.
Screening O=C(Nc1ccc([N+](=O)[O-])cc1)Nc1ccc(OC(F)F)c(Cl)c1 returned FBPA Giardia inh inactive, Vaccinia Venus 8.91µM, Vaccinia mCherry inconclusive and FMDV inh 25.1µM.
`Cc1[nH]n2c(=O)cc(-c3ccc(Cl)cc3)nc2c1-c1ccccc1` gave Vaccinia Venus inconclusive, Vaccinia mCherry 8.91µM and FMDV inh inconclusive.
For CC(=O)Nc1cccc(Oc2ncnc3scc(-c4ccc(C)cc4)c23)c1 the results were FBPA Giardia inh inactive and FMDV inh inconclusive.
`NC(=O)c1ccsc1NC(=O)COC(=O)/C=C/c1ccccc1` gave Vaccinia Venus inactive, Vaccinia mCherry inactive and FMDV inh inconclusive.
CCOc1ccc(S(=O)(=O)Nc2cc3c(C(=O)OC)c(COC)oc3c3ccccc23)cc1 was read as Vaccinia Venus inactive, Vaccinia mCherry inactive and FMDV inh inactive.
For CSc1ccc2cc(CNCc3ccccc3F)c(N3CCCC(CO)C3)nc2c1 (stereo not drawn) the results were Vaccinia Venus inactive, Vaccinia mCherry inactive and FMDV inh inactive.
`Cc1ccc(C2NC(c3ccc4c(c3)OCO4)=CC(c3cc(Br)ccc3O)N2)cc1` (stereo not drawn) gave Vaccinia Venus inactive and Vaccinia mCherry inactive.
Screening COc1ccc(-n2c(-c3ccc(Cl)cc3)c[n+]3c2CCc2ccccc2-3)cc1 returned FBPA Giardia inh inactive, Vaccinia Venus inactive, Vaccinia mCherry inactive and FMDV inh inconclusive.
`COC(=O)c1[nH]c2ccc(C)cc2c1NC(=O)CN1CCN(c2ccccc2)CC1` gave FBPA Giardia inh inactive, Vaccinia Venus inconclusive, Vaccinia mCherry inconclusive and FMDV inh inconclusive.
Screening COc1ccc(-c2csc(=NCCO)n2-c2ccccc2)cc1 returned FBPA Giardia inh inactive, Vaccinia Venus inactive, Vaccinia mCherry inactive and FMDV inh 17.8µM.
For Cc1sc2ccccc2[n+]1CCCCBr the results were Vaccinia Venus inconclusive and Vaccinia mCherry 7.08µM.
For CCCCNC(=S)N/N=C/c1cccc(OCC)c1O the results were FBPA Giardia inh inactive, Vaccinia Venus inactive, Vaccinia mCherry inconclusive and FMDV inh inactive.
Screening COCc1c(C(=O)OCC(=O)c2c(N)n(CC(C)C)c(=O)n(C)c2=O)oc2ccccc12 returned FBPA Giardia inh inactive and FMDV inh 31.6µM.
`Cn1c(=O)c2c(nc(NCCO)n2CCCc2ccccc2)n(C)c1=O` gave FBPA Giardia inh inactive and FMDV inh inconclusive.
Cc1ccnc2c1ccc1ccccc12 was read as FBPA Giardia inh inactive, Vaccinia Venus inactive, Vaccinia mCherry inactive and FMDV inh inactive.
For COc1ccc(/C=N/OCC(=O)NC(c2ccccc2)c2ccccc2)cc1OC the results were FBPA Giardia inh inactive, Vaccinia Venus inconclusive, Vaccinia mCherry inconclusive and FMDV inh 7.08µM.
N#Cc1c(C#N)c(SSc2c(C#N)c(C#N)c(N)n2-c2ccccc2)n(-c2ccccc2)c1N was read as Vaccinia Venus inactive, Vaccinia mCherry inactive and FMDV inh 39.8µM.
Screening CCc1ccc(CN2CCN(Cc3ccc(SC)cc3)CC2)cc1 returned FBPA Giardia inh 18µM, Vaccinia Venus inactive, Vaccinia mCherry inactive and FMDV inh inconclusive.
CCC1CCc2nc3sc(C(=O)Nc4ccc(F)cc4F)c(N)c3cc2C1 (stereo not drawn) was read as Vaccinia Venus inactive, Vaccinia mCherry inactive and FMDV inh inactive.
Screening CC(=O)NC(NC(=S)Nc1ccc(N=Nc2ccccc2)cc1)C(Cl)(Cl)Cl (stereo not drawn) returned FBPA Giardia inh inactive, Vaccinia Venus 14µM, Vaccinia mCherry 13µM and FMDV inh inconclusive.
`O=C(Nc1nc(-c2ccccc2)cs1)C1CCCN(S(=O)(=O)c2ccccc2)C1` (stereo not drawn) gave FBPA Giardia inh inactive, Vaccinia Venus inactive, Vaccinia mCherry inconclusive and FMDV inh 10µM.
`COc1cc(SC)ccc1C(=O)N1CCC(Cc2ccccc2)CC1` gave FBPA Giardia inh inactive and FMDV inh inactive.
Screening OC1(c2cccnc2)CCN(Cc2ccc3c(c2)CN(Cc2cc(F)cc(F)c2)CCO3)CC1 returned Vaccinia Venus inactive, Vaccinia mCherry inactive and FMDV inh inactive.
`COc1ccc(-c2ccnc(-n3ncc(C(=O)NCc4ccon4)c3C3CC3)n2)cc1F` gave Vaccinia Venus inconclusive, Vaccinia mCherry inactive and FMDV inh inactive.
Screening COc1ccc(/C=N/OCC(=O)Nc2cc(C)on2)cc1OC returned FBPA Giardia inh inactive, Vaccinia Venus inactive, Vaccinia mCherry inactive and FMDV inh inactive.
Cn1c(SCc2ccc(Cl)cc2)nnc1-c1ccc(NC(=O)CCc2ccccc2)cc1 was read as Vaccinia Venus inactive and Vaccinia mCherry inactive.
CC(C)c1ccc(/C=C/C(=O)NC(=S)Nc2ccc(CN3CCOCC3)cc2)cc1 was read as FBPA Giardia inh inactive, Vaccinia Venus inactive, Vaccinia mCherry inactive and FMDV inh 20µM.

Screens as filed in PubChem.
